Test [1] is described as follows: BSK_3C_SRB: Viability Assessment in the BioMAP Diversity Plus: 3C Assay (AID 2283023).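 Further: cells read 24 h after compound dosing; fitted both ways against DMSO so a hit may be signal rise or drop.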 The following applies: primary human endothelial cells (HUVEC). Put shortly:
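Overt cytotoxicity is gauged in parallel confluent HUVEC cultures by SRB total-protein staining at the time of biomarker measurement, 24 h after dosing. Gain or loss of signal is fitted versus DMSO.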

Read-out in test [2]: Matrix Metallopeptidase 1 (MMP1), MMP1 (gene 4312)
The test can be described thus: BSK_BE3C_MMP1: BioMAP Diversity Plus: BE3C Assay for Matrix Metallopeptidase 1 (MMP1) Biomarker Activity (AID 2283024). The following applies: primary human bronchial epithelial cells; actives raise or lower the signal. Put shortly:
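In this multiplexed primary-cell system, human bronchial epithelium received chemicals for 24 h before an ELISA for MMP1. Values reflect bidirectional fits normalised to the DMSO baseline.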

Test [3] can be described thus: BSK_3C_Vis: BioMAP Diversity Plus: 3C Assay for Morphology Visualization (AID 2283025).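 Further: fitted both ways so gain or loss versus DMSO counts.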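 On AC50: light microscopy image of cell morphology used as background control; cells imaged 24 h after dosing.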 The following applies: primary human endothelial cells (HUVEC). The procedure, abridged: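 Light-microscopy morphology readout, 24 h exposure, human primary umbilical vein endothelium; analysed relative to DMSO with bidirectional fitting.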
Read-out in test [4]: Pselectin, SELP (gene 6403)
The test is described as follows: BSK_4H_Pselectin: BioMAP Diversity Plus: 4H Assay for Pselectin Biomarker Activity (AID 2283026). The following applies: primary human endothelial cells (HUVEC); actives raise or lower the signal. The procedure, abridged: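 Bidirectional fits against DMSO gave the endpoint. Cells: primary human umbilical vein endothelium, chemical-treated for 24 h before ELISA detection of P-selectin.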

Test [5] can be described thus: BSK_4H_SRB: Viability Assessment in the BioMAP Diversity Plus: 4H Assay (AID 2283027).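 Further: cells exposed to compound for 24 h before staining.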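 On AC50: curves fitted both ways versus DMSO so AC50 may be loss or gain.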 The following applies: primary human endothelial cells (HUVEC). The procedure, abridged:
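HUVEC, 24 h post-dose; 10% TCA fix, 0.1% SRB stain, A560 nm. Total protein = overt cytotoxicity, parallel to biomarker read. Bidirectional fit vs DMSO baseline.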

A short description of test [6]: BSK_BE3C_SRB: Viability Assessment in the BioMAP Diversity Plus: BE3C Assay (AID 2283028).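 Further: measured 24 h after chemical dosing.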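 On AC50: fitted both ways so AC50 may mark signal gain or loss versus DMSO.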 The following applies: primary human bronchial epithelial cells. Put shortly:
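SRB total-protein staining (0.1%, after TCA fixation) of chemically dosed human bronchial epithelial primary cells at 24 h; DMSO serves as the negative control for bidirectional curve fitting.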

Read-out in test [7]: Thrombomodulin, THBD (gene 7056)
The test can be described thus: BSK_3C_Thrombomodulin: BioMAP Diversity Plus: 3C Assay for Thrombomodulin Biomarker Activity (AID 2283029). The following applies: primary human endothelial cells (HUVEC); actives raise or lower the signal. The procedure, abridged: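 In a multiplexed primary-cell system, human umbilical vein endothelium received chemical and was assayed 24 h later for thrombomodulin by ELISA. Parallel cultures were SRB-stained (0.1% SRB after 10% TCA fixation, read at 560 nm) to flag cytotoxicity.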

Read-out in test [8]: Urokinase-type plasminogen activator receptor (uPAR), PLAUR (gene 5329)
The test is described as follows: BSK_4H_uPAR: BioMAP Diversity Plus: 4H Assay for Urokinase-type plasminogen activator receptor (uPAR) Biomarker Activity (AID 2283030). The following applies: primary human endothelial cells (HUVEC); actives raise or lower the signal. The procedure, abridged:
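Endpoint derived via bidirectional curve fitting against DMSO baseline; readout was ELISA detection of uPAR on umbilical vein endothelial cells at 24 h post-treatment, with SRB-stained parallel cultures assessing cytotoxicity.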

Read-out in test [9]: Vascular endothelial growth factor receptor 2 (Homo sapiens) (UniProt P35968)
The test is described as follows: BSK_4H_VEGFRII: BioMAP Diversity Plus: 4H Assay for Vascular endothelial growth factor receptor 2 (VEGFR2) Biomarker Activity (AID 2283031).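 On AC50: cell-surface VEGFR2 protein level quantified by ELISA.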 The following applies: primary human endothelial cells (HUVEC); actives raise or lower the signal. The procedure, abridged: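 In this multiplexed HUVEC system, biomarker ELISA was performed after 24 h chemical exposure. Parallel SRB staining (TCA fixation, 560 nm) tracked cytotoxicity; DMSO served as baseline.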

Read-out in test [10]: Human Leukocyte Antigen - DR isotype (HLADR), HLA-DRA (gene 3122)
The test is described as follows: BSK_BE3C_HLADR: BioMAP Diversity Plus: BE3C Assay for Human Leukocyte Antigen - DR isotype (HLADR) Biomarker Activity (AID 2283032). The following applies: primary human bronchial epithelial cells; actives raise or lower the signal. Put shortly: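 BioMAP BE3C format: human bronchial epithelium, 24 h compound treatment, ELISA detection of HLA-DR, with bidirectional analysis relative to DMSO.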

We go through 20 compounds from PubChem BioAssay (EPA / NIEHS).

Usually AC50 stands for the concentration giving half of the maximal activity seen.

Where “and” joins values, the source holds several entries; their conditions need not be identical. Identical values can stand only once. A structure can be active in one record and inactive in another. Calls of active or inactive are those of the source. How the source made its calls: active means hit-call score of the fitted dose curve at least 0.9, where 1 is the maximum; inactive means score below 0.9.

As for `Cn1c(=O)cc(Oc2ccc(F)cc2F)c2cnc(NCC(C)(C)O)nc21`, the outcome in test [1], in test [2], in test [3], in [4], in test [5] and in test [6] was inactive. Besides, the result in test [8], in [9] and in [10] was inactive. For the same compound, the AC50 in [7] was 4.61 µM (active).

For the compound `CC/C(=C\C(=N/O)C(N)=O)C(C)[N+](=O)[O-]` (stereo not drawn), the result in test [1], in test [2], in [3], in [4], in [5] and in test [6] was inactive. For the same compound, the outcome in [7], in test [8] and in test [10] was inactive.

As for `CC[C@H]1OC(=O)[C@H](C)[C@@H](O[C@H]2C[C@@](C)(OC)[C@@H](O)[C@H](C)O2)[C@H](C)[C@@H](O[C@@H]2O[C@H](C)C[C@H](N(C)C)[C@H]2O)[C@](C)(O)C[C@@H](C)C(=O)[C@H](C)[C@@H](O)[C@]1(C)O`, the result in test [1], in test [2], in test [3], in [4], in [5] and in test [6] was inactive. In addition, the result in test [7], in test [8], in [9] and in test [10] was inactive.

Consider `CNCc1ccc(NC(=O)c2c[nH]c3c2C(=O)CCC3)cc1`, for which the outcome in test [1], in [2], in test [3], in test [4], in [5] and in [6] was inactive. Also, the result in [7], in [8], in [9] and in test [10] was inactive.

With `CCCCCCCCCCCCCCCO`, the AC50 in test [1] was 36.8 µM (active); in test [3] it was 37.3 µM (active); in test [4], 31.3 µM (active); in test [5] it was 36.1 µM (active); in test [7], 6.63 µM (active); in test [9], 36.8 µM (active). Moreover, the outcome in [2], in test [6], in test [8] and in test [10] was inactive.

Consider `CC(C)CCO`, for which the outcome in test [1], in test [2], in test [3], in test [4], in [5] and in test [6] was inactive. For the same compound, the result in test [7], in test [8] and in test [10] was inactive.

For the compound `COCCOCCOCCOC`, the outcome in test [1], in test [2], in test [3], in test [4], in [5] and in test [6] was inactive. The result in test [7], in [8], in [9] and in [10] was inactive.

In the case of `O=C(O)c1cccc(Oc2ccccc2)c1`, the outcome in test [1], in test [2], in [3], in [4], in test [5] and in [6] was inactive. For the same compound, the result in [7], in [8], in test [9] and in test [10] was inactive.

For the compound `CNS(=O)(=O)c1cc(C(=O)N2CCC(CCN3C4CCC3CC(n3c(C)nc5ccccc53)C4)(c3cccc(F)c3)CC2)c(Cl)cc1F` (stereo not drawn), the AC50 in test [1] is 20.6 µM (active); in [2], 20 µM (active); in test [3] it was 15.2 µM (active); in [4], 13.2 µM (active); in test [5], 11.8 µM (active); in test [8], 0.148 µM (active). The outcome in test [6], in test [7], in test [9] and in test [10] was inactive.

For the compound `CCc1cc(SCc2sc(-c3ccc(C(F)(F)F)cc3)nc2CN2CCN(c3ccc(OC)cc3)CC2)ccc1OCC(=O)O`, the AC50 is 5.75 µM (active) in test [1]; 9.73 µM (active) in test [2]; 14.5 µM (active) in test [3]; 11.3 µM (active) in test [4]; 11.8 µM (active) in test [5]; 5.19 µM (active) in [6]. The AC50 was 37 µM (active) in test [7], 16 µM (active) in test [8], 4.8 µM (active) in [9] and 5.41 µM (active) in test [10].

For the compound `O=C(O)c1cccc(N(Cc2cccnc2)c2ccc(OC(F)F)c(OC(F)F)c2)c1`, the outcome in test [1], in [2], in [3], in test [5], in test [6] and in test [7] was inactive. Further, the result in test [8], in test [9] and in test [10] was inactive. For the same compound, the concentration at half-maximal activity (AC50) in test [4] was 2.44 µM (active).

On to `CC1(C)C(=O)N(Br)C(=O)N1Br`, for which the result in test [1], in test [2], in [3], in test [4], in test [5] and in test [6] was inactive. In addition, the outcome in test [7], in test [8], in [9] and in test [10] was inactive.

In the case of `O=C1OC(=O)C2C3C=CC(C3)C12` (stereo not drawn), the outcome in [1], in [2], in [3], in test [4], in test [5] and in test [6] was inactive. The result in test [7], in test [8], in test [9] and in [10] was inactive.

Turning to `CCC(C)(C)C(=O)O[C@H]1C[C@@H](C)C=C2C=C[C@H](C)[C@H](CC[C@@H]3C[C@@H](O)CC(=O)O3)[C@H]21`, the AC50 in test [1] was 3.97 µM (active); in test [2], 31.9 µM (active); in [3], 20 µM (active); in test [5] it was 10.1 µM (active); in test [6] it was 36.1 µM (active); in [7], 0.526 µM (active). Also, the concentration at half-maximal activity (AC50) is 20 µM (active) in test [8], 26.9 µM (active) in [9] and 30.8 µM (active) in test [10]. The result in test [4] was inactive.

In the case of `CC(C)CCCCCCCOC(=O)CCCCC(=O)OCCCCCCCC(C)C`, the outcome in [1], in test [2], in test [3], in test [4], in test [5] and in [6] was inactive. For the same compound, the result in test [7], in [8], in [9] and in test [10] was inactive.

Regarding `Cc1c(-c2cccnc2)c2ccccc2n1CCCCC(=O)O`, the result in [1], in test [2], in test [3], in test [4], in test [5] and in test [6] was inactive. Moreover, the result in test [7], in test [8], in test [9] and in test [10] was inactive.

In the case of `CCOC(=O)CC(CC(=O)OCC)(OC(C)=O)C(=O)OCC`, the outcome in test [1], in test [2], in [3], in test [4], in test [5] and in test [6] was inactive. The outcome in [7], in [8], in test [9] and in [10] was inactive.

In the case of `CC(C)=CCC/C(C)=C/CO`, the outcome in test [1], in test [2], in test [3], in test [4], in test [5] and in test [6] was inactive. In addition, the outcome in test [7], in test [8], in [9] and in test [10] was inactive.

As to `Cn1cnc([N+](=O)[O-])c1Sc1ncnc2nc[nH]c12`, the AC50 in test [1] was 19.9 µM (active) and 12.6 µM (active) and 14 µM (active); in test [7], 3.36 µM (active). Also, the outcome in [2], in test [3], in [4], in test [5], in [6] and in [7] was inactive. Besides, the result in test [8] and in [10] was inactive.

For the compound `Fc1ccccc1[C@@H](F)COC1CCC(Nc2ncnc3[nH]ncc23)CC1` (stereo partly drawn), the AC50 was 27.6 µM (active) in [1]; 39 µM (active) in [3]; 29.2 µM (active) in test [4]; 30 µM (active) in test [5]; 28.2 µM (active) in test [8]. Besides, the outcome in test [2], in test [6], in [7], in test [9] and in test [10] was inactive.
